# Assay results published in ChEMBL document CHEMBL3988442, “University of Dundee, Small-Polar-MMV Screening Library” (2021).
# About 13,000 (27%) of roughly 48,000 compounds showed an effect of 50% or more. This is one part of the list.
# Tested on: Wolbachia pipientis
# Test: Anti-Wolbachia Cell-Based Screen
# Assay type: functional
# Set-up: scale not given: in the data most compounds retested in dose-response had high values
# Details: 5 µM
row,SMILES,Percent Effect
1,O=C(NCC1CC1)c1cc2c(s1)CCN2C(=O)c1cccnc1,93.16%
2,CCc1ccc(C(=O)N2CC[C@H](Oc3cccnc3C)[C@@H](O)CC2)cc1,61.09%
3,CSCCCNc1nccc(-c2cc(C(=O)O)ccn2)n1,-11.9%
4,Cc1noc2nc(C3CCN(Cc4ccccn4)CC3)cc(C(F)F)c12,126.2%
5,NS(=O)(=O)c1ccc(F)c(C(=O)NCCSC2CCCCC2)c1,-0.4963%
6,CCc1cc(C(=O)N2CCC3(CCCN(CCOC)C3=O)C2)cs1 (centres undefined),-4.642%
7,CC(c1cccc(-c2nccn2CCc2ccccn2)c1)N(C)C (centres undefined),15.78%
8,Cc1cc(C)nc(C2CCN(C(=O)CO)CC2)n1,128.5%
9,CC(C)(C(=O)NCc1ccc(C#N)cc1)n1cc(Br)cn1,9.719%
10,COc1cnc(N2CCCN(c3ccc(F)cc3)CC2)nc1,8.48%
11,O=C(CCc1ccccn1)NC1CCN(c2cccc(Cl)c2)C1 (centres undefined),3.633%
12,c1cc(CNc2ncc(-c3cnccn3)c([C@@H]3CCCO3)n2)ccn1,102%
13,CCc1noc(CCCC(=O)N2CCCC(c3ccn[nH]3)C2)n1 (centres undefined),-18.93%
14,Cc1ccc(CN2CCc3ncnc(C4CCOC4)c3CC2)s1.O=C(O)C(F)(F)F (centres undefined),-17.37%
15,CN(C)CCN1C(=O)CCCC12CCCN(C(=O)c1cc[nH]n1)C2.O=C(O)C(F)(F)F (centres undefined),101.5%
16,O=C(O)C(F)(F)F.O=S(=O)(C1CC1)N1CCC2(CC1)CC(Oc1cccnc1)CO2 (centres undefined),3.761%
17,O=C(NCc1nc[nH]n1)c1cc(COc2cccc(C(F)(F)F)c2)[nH]n1,0.1207%
18,Cc1ccccc1CN(Cc1ccccn1)C(=O)CN(C)C(C)C,-1.429%
19,Cc1cccc(CN2C[C@H]3C[C@H](C(=O)NCc4cccnc4)[C@@H](C2)O3)c1.O=C(O)C(F)(F)F.O=C(O)C(F)(F)F,-0.193%
20,Cc1ccccc1CN1CCCN(S(=O)(=O)N(C)C2CCCCC2)CC1,-4.096%
21,Cc1cccc(NC2CCN(C(=O)Nc3ccccn3)CC2)n1,83.84%
22,COc1ccccc1OCCCN(C)c1cc(C)nc(N)n1,-7.239%
23,CN(Cc1cccnc1)C[C@@H]1OC[C@H]2CN(Cc3ccco3)CC[C@H]21.O=C(O)C(F)(F)F.O=C(O)C(F)(F)F.O=C(O)C(F)(F)F,9.505%
24,Cc1cccc(OCC2CCCN(C(=O)CN(C)C3CCNCC3)C2)c1 (centres undefined),-1.159%

row,SMILES,Percent Effect
1,COc1ccc(CN2CCCC2)cc1Oc1ccc2c(c1)CC(CN)O2 (centres undefined),-16.95%
2,O=C(O)C(F)(F)F.O=C([C@H]1COC[C@H]2CN(c3ncc(F)cn3)C[C@H]21)N1CCOCC1,-8.043%
3,O=C(NCCCc1ccncc1)C1CCCN(Cc2ccco2)C1 (centres undefined),21.32%
4,O=C(O)C(F)(F)F.O=C1CCCN1Cc1nnn2c1CN(c1cccnc1)CCC2,87.49%
5,O=C(Cc1ccccn1)N1C[C@H](OCc2cccnc2)[C@H]2COC[C@H]21.O=C(O)C(F)(F)F.O=C(O)C(F)(F)F,111.5%
6,c1cc(CNCc2ccnc(N3CCOCC3)c2)c2c(c1)OCCO2,-3.552%
7,COC1CCCOC12CCN(C(=O)c1ccc3[nH]nnc3c1)CC2 (centres undefined),104.9%
8,C[C@H](c1ccc(Cl)cc1)n1c(C2CC2)n[nH]c1=O,-27.24%
9,O=C(CSc1ncccn1)N1C[C@H]2CC[C@@H]1CN(Cc1ccncc1)C2,-5.142%
10,CN(Cc1cc(-c2cccnc2)no1)C(=O)C1CCCN1S(C)(=O)=O (centres undefined),-3.149%
11,COC(=O)[C@@H]1Cc2ncn(C)c2CN1S(=O)(=O)c1ccc(Cl)cc1,-5.674%
12,Cn1nccc1-c1ccc2nc(C3CCNCC3)nn2c1,98.45%
13,COC(=O)c1ccc(N2CCN(C(=O)C3CC3)C(C)C2)cc1 (centres undefined),-9.327%
14,CC(C)[C@H]1CN(Cc2ccccn2)C[C@@H]1NS(=O)(=O)C1CC1,-5.384%
15,Cc1nc(CN2C[C@@H](CN3CCOCC3)[C@@H](CO)C2)c2ccccn12,6.539%
16,Cc1nc(CN2CCCN(C(=O)COCC3CC3)CC2)cs1,18.11%
17,CS(=O)(=O)CCCN1CCN(C(C#N)c2ccccc2)CC1 (centres undefined),95.09%
18,O=C(c1ccc(-n2ccnc2)cc1)N1CCCC(n2ccnc2)C1 (centres undefined),120.2%
19,Cc1cnc(NC(=O)N2CCCCCC2)s1,-6.378%
20,CCN1CCN(C(=O)CCc2c(C)noc2Cl)CC1,3.416%
21,Cn1ncc(N2CCOC(CCNC(=O)NC(C)(C)C)C2)cc1=O (centres undefined),101.8%
22,CC(NCc1cnc(C2CCC2)s1)c1ccccc1-n1cccn1 (centres undefined),-10.15%
23,COC(=O)[C@@H]1C[C@H](NC(=O)c2cc(=O)[nH]c3ccc(C)cc23)CN1C,103.5%
24,Cc1n[nH]c(C)c1CN(C)C(C(=O)O)c1ccc2c(c1)OCO2 (centres undefined),109.5%

row,SMILES,Percent Effect
1,CN1CCC(Cc2noc(-c3cccc(Oc4ncccn4)c3)n2)CC1,7.717%
2,CN(C1CCCC1)C(C)(C)C(=O)NCCS(C)(=O)=O,3.461%
3,COc1ccc(CN2CCC3(CC2)NC(=O)CC3c2ccncc2)cc1.O=C(O)C(F)(F)F.O=C(O)C(F)(F)F (centres undefined),4.952%
4,CC(C)S(=O)(=O)c1nnc(CCNC(=O)OC(C)(C)C)o1,16.12%
5,CCc1ncc(C(=O)N(C)Cc2cc(-c3ccncc3)no2)cn1,-12.94%
6,Cc1cn2c(CN(C)C(=O)c3nccnc3N)c(C)nc2s1,-5.585%
7,NC1CCN(C(=O)c2cnc(Cc3c(Cl)cccc3Cl)nc2O)C1 (centres undefined),-9.17%
8,CN(CCNS(C)(=O)=O)C(=O)c1ccc(Cl)c(Cl)c1,2.263%
9,C1=CCN(c2nc(CC3CC3)nc3c2CCN(C2CCOCC2)CC3)C1,-5.944%
10,COc1ccc(C(C)N2CCN(Cc3nccn3C)CC2)cc1Cl (centres undefined),-0.7599%
11,CC1(C)OCC(CNC(=O)c2cnn(-c3cccc(Cl)c3Cl)c2N)O1 (centres undefined),190.2%
12,CN(Cc1ccccc1)C(=O)CS(=O)(=O)Cc1ccc(Cl)c(Cl)c1,-2.386%
13,Cc1ccc2nc(C3CCCN(CC(C)C)C3)nc(O)c2c1 (centres undefined),109.3%
14,Cc1cnn(CC2CCCCN2Cc2ncc(C(C)(C)C)o2)c1 (centres undefined),103.7%
15,CCN(Cc1nonc1C)C(=O)c1cnccn1,-6.24%
16,CCSCCC(=O)Nc1ncn(Cc2ccccc2)n1,-26.44%
17,Cc1ccc(-n2cc(CN3CCN(C)[C@@H]4CS(=O)(=O)C[C@@H]43)cn2)cc1,6.274%
18,CO[C@@H]1CCN(S(=O)(=O)c2cn(C)cn2)[C@H]1Cc1ccncc1.O=C(O)C(F)(F)F,7.215%
19,Cc1ccc(C(=O)NCCn2nc(-n3cncn3)ccc2=O)c(C)c1,115.4%
20,O=C(NCC1CC1)C1CN(C(=O)c2ccco2)CC12CCOCC2 (centres undefined),-3.478%
21,CC1CCN(CCNC(=O)C2CCN(C(=O)C(C)(C)C)CC2)CC1,2.038%
22,CCS(=O)(=O)c1ccc(N2CCC(NC(C)=O)CC2)cc1,-5.151%
23,CCOCCNC(=O)c1cccnc1Sc1cc(OC)ccc1OC,152.7%
24,COc1c(C)cnc(CNC(=O)c2cc(C)nc3onc(C)c23)c1C,-1.817%

row,SMILES,Percent Effect
1,Cc1n[nH]c(C)c1CC(=O)N1CC[C@@](C)(O)[C@H](Oc2ccccc2)C1,132.6%
2,CN(Cc1cccc(Cl)c1)Cc1nnsc1Cl,-20.09%
3,Cc1oncc1C(=O)N1CCC2(CCN(Cc3ccccn3)C2=O)C1 (centres undefined),-15.28%
4,CCCNC(=O)N1CCc2ccc(S(=O)(=O)N3CCCC3)cc2C1,-4.985%
5,CCc1nnc(CN(C)Cc2cccc(C(=O)Nc3ccnn3C)c2)o1,-8.218%
6,COc1cccc2c1OCC(C(=O)NCc1nc3c(s1)CCCC3)C2 (centres undefined),-11.26%
7,CCC(CNC(=O)N1CCOCC2(CCOCC2)C1)c1ccccc1 (centres undefined),-24.39%
8,C1CCC(c2nc3c(c(N4CC(N5CCOCC5)C4)n2)CCNCC3)C1,-4.65%
9,CN(C)Cc1cnc2n1CCN(C(=O)NC1CCCC1)CC2.O=C(O)C(F)(F)F,-15.13%
10,NC(=O)C1CCCN1c1cc(N2CCc3ccccc3C2)ncn1 (centres undefined),-10.01%
11,COc1ccc(C(=O)N2CCCCC2Cn2cccn2)c(F)c1 (centres undefined),4.231%
12,CCn1nc(C)c2ncnc(N(C)C)c21,100.5%
13,CC(C)C(=O)N1CCN(C(=O)c2cscn2)[C@H]2CS(=O)(=O)C[C@H]21,2.64%
14,Cc1ncsc1C(=O)N1CCCN(Cc2cscn2)CC1,-2.478%
15,O=C(Nc1ccccc1)C1CCCN(c2cc(-n3cncn3)ncn2)C1 (centres undefined),-3.274%
16,CCN1CCN(S(=O)(=O)c2cnc(NC(C)=O)s2)CC1,-4.735%
17,O=C(NCc1cn2c(n1)CN(Cc1cccc(F)c1)CC2)C1CCC1.O=C(O)C(F)(F)F,-4.288%
18,CCOC(C)C(=O)NCCNS(C)(=O)=O (centres undefined),99.51%
19,CC(C)NC(=O)N1CCOC2(CCCN(c3cccc(C#N)c3)C2)C1 (centres undefined),-9.45%
20,CCOc1ccc(Cl)cc1CCNC(=O)N1CCCC(CO)C1 (centres undefined),2.242%
21,CC(=O)N1CCCN(C(=O)c2oc(Br)cc2C)CC1,-21.77%
22,Cc1nc(Cn2nc(C3CCNCC3)n(Cc3ccccc3)c2=O)no1,-19.55%
